Measurements as given in PubChem BioAssay (EPA / NIEHS).
Active and inactive are the calls of the source. The calls were made as follows: active = hit-call score of the fitted dose curve at least 0.9, where 1 is the maximum; inactive = score below 0.9.

How the values were obtained:
Conditions in all cases: mRNA level, 48 h; actives raise or lower the signal
[1] = read-out: growth arrest and DNA damage 45 (GADD45A), GADD45A (gene 1647); test: LTEA_HepaRG_GADD45A: Life Technologies and Expression Analysis (LTEA) Assay for growth arrest and DNA damage 45 (GADD45A) using HepaRG (AID 2283458)
In short: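 Human HepaRG liver cells are treated in duplicate for 48 h with chemicals in 0.5% DMSO, highest concentration 100 uM. Expression is read by qRT-PCR and analyzed in both directions against vehicle.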

[2] = read-out: ABC Transporter (ABCB1), ABCB1 (gene 5243); test: LTEA_HepaRG_ABCB1: Life Technologies and Expression Analysis (LTEA) Assay for ABC Transporter (ABCB1) using HepaRG (AID 2283460)
In short: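 HepaRG cells exposed in duplicate for 48 h in serum-free induction medium to eight half-log concentrations up to 100 uM in 0.5% DMSO. ABCB1 mRNA quantified by qRT-PCR, normalised to ACTB, GAPDH and POLR2A; fitted bidirectionally versus DMSO.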

[3] = read-out: growth arrest and DNA damage 45 (GADD45B), GADD45B (gene 4616); test: LTEA_HepaRG_GADD45B: Life Technologies and Expression Analysis (LTEA) Assay for growth arrest and DNA damage 45 (GADD45B) using HepaRG (AID 2283461)
In short: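 Differentiated human HepaRG cells in serum-free induction medium exposed 48 h in duplicate to eight concentrations, top 100 uM, half-log steps, 0.5% DMSO. GADD45B mRNA by TaqMan qRT-PCR, normalized to ACTB, GAPDH, POLR2A; bidirectional fit versus DMSO.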

[4] = read-out: ABC Transporter (ABCB11), ABCB11 (gene 8647); test: LTEA_HepaRG_ABCB11: Life Technologies and Expression Analysis (LTEA) Assay for ABC Transporter (ABCB11) using HepaRG (AID 2283463)
In short: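 Differentiated human HepaRG cells in serum-free induction medium, dosed in duplicate for 48 h. Eight-point half-log series from 100 uM in 0.5% DMSO; ABCB11 mRNA by qRT-PCR, normalized to ACTB, GAPDH, POLR2A, fitted bidirectionally versus DMSO.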

[5] = read-out: Broad substrate specificity ATP-binding cassette transporter ABCG2 (Homo sapiens) (UniProt Q9UNQ0); test: LTEA_HepaRG_ABCG2: Life Technologies and Expression Analysis (LTEA) Assay for ABC Transporter (ABCG2) using HepaRG (AID 2283465)
In short: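 Differentiated HepaRG cells were exposed for 48 h in serum-free induction medium to 8 half-log concentrations, top 100 uM, in 0.5% DMSO. ABCG2 mRNA was measured by qRT-PCR, normalized to ACTB, GAPDH and POLR2A, with bidirectional fitting versus DMSO.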

[6] = read-out: ATP-citrate lyase (ACLY), ACLY (gene 47); test: LTEA_HepaRG_ACLY: Life Technologies and Expression Analysis (LTEA) Assay for ATP-citrate lyase (ACLY) using HepaRG (AID 2283466)
In short: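 Differentiated HepaRG cells exposed 48 h in serum-free induction medium to eight half-log concentrations up to 100 uM in 0.5% DMSO, duplicates. Transcript measured by Fluidigm TaqMan qRT-PCR, normalized to ACTB, GAPDH, POLR2A; bidirectional fit versus DMSO.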

[7] = read-out: Peroxisomal acyl-coenzyme A oxidase 1 (ACOX1) gene, ACOX1 (gene 51); test: LTEA_HepaRG_ACOX1: Life Technologies and Expression Analysis (LTEA) Assay for Peroxisomal acyl-coenzyme A oxidase 1 (ACOX1) gene using HepaRG (AID 2283467)
In short: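 HepaRG cells, plated 48 h then switched to serum-free induction medium, were exposed in duplicate for 48 h to 8-point half-log concentrations up to 100 uM in 0.5% DMSO. ACOX1 mRNA was measured by qRT-PCR, normalized to ACTB/GAPDH/POLR2A, and fitted bidirectionally versus DMSO.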

[8] = read-out: ABC Transporter (ABCC3), ABCC3 (gene 8714); test: LTEA_HepaRG_ABCC3: Life Technologies and Expression Analysis (LTEA) Assay for ABC Transporter (ABCC3) using HepaRG (AID 2283462)
In short: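 Differentiated human HepaRG cells exposed 48 h in serum-free induction medium, 0.5% DMSO vehicle, 8-point half-log series to 100 uM in duplicate. ABCC3 mRNA by qRT-PCR, normalised to ACTB, GAPDH, POLR2A; bidirectional fit vs DMSO.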

[9] = read-out: ABC Transporter (ABCC2), ABCC2 (gene 1244); test: LTEA_HepaRG_ABCC2: Life Technologies and Expression Analysis (LTEA) Assay for ABC Transporter (ABCC2) using HepaRG (AID 2283464)
In short: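 Differentiated HepaRG cells in serum-free induction medium exposed 48 h to eight half-log concentrations up to 100 uM, 0.5% DMSO, in duplicate. ABCC2 mRNA measured by qRT-PCR (TaqMan, Fluidigm), normalized to ACTB, GAPDH and POLR2A. Fitted in both directions against DMSO.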

[10] = read-out: Forkhead box O3 (FOXO3), FOXO3 (gene 2309); test: LTEA_HepaRG_FOXO3: Life Technologies and Expression Analysis (LTEA) Assay for Forkhead box O3 (FOXO3) using HepaRG (AID 2283459)
In short: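 Differentiated human HepaRG cells, 48 h post-plating, exposed in duplicate for 48 h in serum-free induction medium; 8-point half-log series from 100 uM in 0.5% DMSO. FOXO3 mRNA by TaqMan qRT-PCR, normalized to ACTB/GAPDH/POLR2A; bidirectional fit versus DMSO.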

Sequence of Broad substrate specificity ATP-binding cassette transporter ABCG2 (Homo sapiens) (Q9UNQ0 whole entry, looked up): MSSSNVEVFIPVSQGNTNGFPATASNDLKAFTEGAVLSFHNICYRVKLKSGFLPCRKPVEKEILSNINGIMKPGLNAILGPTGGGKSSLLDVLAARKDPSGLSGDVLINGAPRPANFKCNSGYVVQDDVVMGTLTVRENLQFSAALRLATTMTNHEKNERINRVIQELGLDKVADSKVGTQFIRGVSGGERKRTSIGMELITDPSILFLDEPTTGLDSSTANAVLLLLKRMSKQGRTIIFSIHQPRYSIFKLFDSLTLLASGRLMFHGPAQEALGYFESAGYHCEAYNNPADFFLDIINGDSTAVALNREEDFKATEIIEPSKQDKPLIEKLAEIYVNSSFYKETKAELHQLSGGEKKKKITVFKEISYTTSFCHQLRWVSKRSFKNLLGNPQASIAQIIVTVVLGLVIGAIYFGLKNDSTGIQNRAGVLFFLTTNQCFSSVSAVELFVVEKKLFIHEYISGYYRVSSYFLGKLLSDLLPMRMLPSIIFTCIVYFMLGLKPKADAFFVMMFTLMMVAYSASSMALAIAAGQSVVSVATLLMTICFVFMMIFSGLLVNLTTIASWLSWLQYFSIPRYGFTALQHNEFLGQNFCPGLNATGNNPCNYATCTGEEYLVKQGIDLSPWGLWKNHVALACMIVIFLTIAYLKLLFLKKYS

For `O=C(OCCCCCOC(=O)c1ccccc1)c1ccccc1`, the AC50 [1] was 2.13 µM (active), the AC50 [2] was 0.27 µM (active) and the outcome [3] was “inactive”. The AC50 [4] was 0.572 µM (active), the AC50 [5] was 0.773 µM (active) and the AC50 [6] was 50 µM (active). The outcome [7] was “inactive”.

In the case of `CCCCCCCCCCC`, the outcome [1] is reported as “inactive”, the outcome [2] is reported as “inactive” and the outcome [3] is reported as “inactive”. The outcome [8] was “inactive”, the outcome [4] was “inactive” and the outcome [9] was “inactive”. For the same molecule, the outcome [5] was “inactive”, the outcome [6] was “inactive” and the outcome [7] was “inactive”.

For `CCCCCCOCCO`, the outcome [2] was “inactive”, the outcome [3] was “inactive” and the outcome [4] was “inactive”. For the same molecule, the outcome [9] was “inactive”, the outcome [5] was “inactive” and the outcome [6] was “inactive”. For the same molecule, the outcome [7] was “inactive”.

In the case of `CCCCCCCCCCCCCCCCCC(=O)O`, the outcome [10] is reported as “inactive”, the outcome [2] is reported as “inactive” and the outcome [3] is reported as “inactive”. For the same molecule, the outcome [4] was “inactive”, the outcome [9] was “inactive” and the outcome [6] was “inactive”. The outcome [7] was “inactive”.

In the case of `O=c1c(O)c(-c2ccc(O)c(O)c2)oc2cc(O)cc(O)c12`, the outcome [3] is reported as “inactive”, the outcome [8] is reported as “inactive” and the AC50 [4] is reported as 76.7 µM (active). The outcome [9] was “inactive”, the outcome [6] was “inactive” and the outcome [7] was “inactive”.

In the case of `CCCCCCCCCCCC(=O)OC`, the outcome [2] is reported as “inactive”, the outcome [3] is reported as “inactive” and the outcome [4] is reported as “inactive”. The outcome [9] was “inactive”, the outcome [6] was “inactive” and the outcome [7] was “inactive”.

For `Nc1ccc2c(c1)C(=O)c1ccccc1C2=O`, the outcome [2] was “inactive”, the AC50 [3] was 9.75 µM (active) and the AC50 [4] was 4.81 µM (active). For the same molecule, the outcome [9] was “inactive”, the AC50 [5] was 10.4 µM (active) and the outcome [6] was “inactive”. For the same molecule, the outcome [7] was “inactive”.

`Cc1nc(-c2ccc3c(c2)CCN(CCC2CCC(NC(=O)/C=C/c4ccc(F)cc4)CC2)CC3)no1` (configuration not stated) was tested, and the outcome [2] was “inactive”, the outcome [3] was “inactive” and the outcome [8] was “inactive”. The outcome [4] was “inactive”, the outcome [9] was “inactive” and the outcome [5] was “inactive”. For the same molecule, the outcome [6] was “inactive” and the outcome [7] was “inactive”.
